Only some compounds are listed: those with a hit (about 5.9% of all), similar ones and a draw of the others.
rTrxR1 inhibitor: inhibitors of rat thioredoxin reductase 1; O89049; recombinant rTrxR1, NADPH fluorescence consumption, selenite substrate; Potency, µM (series often up to 114 µM), hits mostly inhibitors; 1% of 390,000 active; AID 588453; also: nearly all actives have a fitted effect of over 65% in size
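Rat TrxR1 (90 nM in the dispensed reagent) was pre-reduced with 400 uM NADPH for 5 min at room temperature, then incubated with compound for 15 min. After 400 uM selenite was added, NADPH fluorescence (Ex 340/Em 450 nm) was followed for 8 min.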
GALK inhibitor: inhibitors of human galactokinase. Purified GALK, Kinase-Glo residual ATP luminescence. Potency, µM (titrated, usually from 57.5 µM), most hits filed as inhibitors. 0.007% of 270,000 active. AID 1868. P51570
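Kinase-Glo Plus luminescence measured ATP left after a 1 h room-temperature reaction. The reaction used 5 nM GALK, 100 uM galactose and 35 uM ATP at pH 8.0 (20 mM HEPES, 5 mM MgCl2, 60 mM NaCl, 1 mM DTT, 0.01% BSA).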
FBPA coupling cs: coupling enzyme interference in Giardia aldolase counter-screen. 0.67% of 290,000 active. coupling enzyme system counterscreen, AmpLite Red fluorescence. activity change, negative = inhibition, % at 58.2 µM, hits read low; in the data active = activity change below about -30%
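Compounds tested against the coupling enzymes alone at 57.5 uM final; readout was AmpLite Red fluorescence (525/598 nm) after 20 min at RT.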
TrxR1 substrate: rat thioredoxin reductase 1 substrate activity. O89049. purified TrxR1 substrate turnover, NADPH consumption readout. Potency, µM (top dose mostly 114 µM). 0.01% of 390,000 active. AID 588456; also: nearly all actives have a fitted effect of over 50% in size
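Rat TrxR1, dispensed at 90 nM, was prereduced with 400 uM NADPH (final) for 5 min at ~22 deg C, then incubated with compound 15 min before 400 uM selenite. A first-read NADPH fluorescence drop versus no-compound background flagged substrates.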
Gal4-VP16 FLuc: Gal4-VP16 reporter inhibition counter-screen | Drosophila S2 Gal4-VP16 UAS-luciferase, luminescence, 20 h | Potency, µM (highest dose often 53.6 µM), actives largely listed as inhibitors | 3.5% of 310,000 active | AID 2546;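 also: Gal4-VP16 expression switched on by copper sulfate through the metallothionein promoter; nearly all actives have a fitted effect of over 50% in size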
RORg inh: inhibitors of mouse ROR gamma transcriptional activity; Drosophila S2 Gal4-RORgamma UAS-luciferase reporter, 20 h; Potency, µM (titrated, usually from 53.6 µM), actives largely listed as inhibitors; 5.4% of 310,000 active; AID 2551; P51450; also: nearly all actives have a fitted effect of over 60% in size
Target sequence (P51450 whole entry, looked up, the tested form may be a part): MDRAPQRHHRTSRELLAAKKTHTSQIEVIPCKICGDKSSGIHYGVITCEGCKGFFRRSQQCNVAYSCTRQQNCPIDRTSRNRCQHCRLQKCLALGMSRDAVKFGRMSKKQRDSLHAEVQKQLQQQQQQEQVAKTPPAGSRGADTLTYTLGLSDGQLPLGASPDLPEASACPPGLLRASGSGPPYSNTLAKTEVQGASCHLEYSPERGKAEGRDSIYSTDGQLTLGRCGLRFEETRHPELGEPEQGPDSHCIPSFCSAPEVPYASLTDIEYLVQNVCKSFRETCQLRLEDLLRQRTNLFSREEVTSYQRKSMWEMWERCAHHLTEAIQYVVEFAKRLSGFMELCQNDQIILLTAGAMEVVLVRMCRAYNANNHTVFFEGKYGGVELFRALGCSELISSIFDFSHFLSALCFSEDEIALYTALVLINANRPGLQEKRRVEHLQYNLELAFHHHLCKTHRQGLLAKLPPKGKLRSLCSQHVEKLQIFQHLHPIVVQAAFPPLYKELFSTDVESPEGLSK
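In this cell-based reporter format, copper sulfate (700 uM final) drives Gal4–ROR gamma fusion expression from a metallothionein promoter in Drosophila Schneider cells; compounds preincubated 1 hr, reporter read after 20 hr at ambient temperature.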
A number is an active result; – = inactive; ? = inconclusive; · = no result shown; [ ] = dose if it differs, or a comment. Unless noted, calls follow the shape of the dose curve; as a rule, active = well fitted curve in the direction sought with a large enough effect; inconclusive = small, poorly fitted or top-dose-only effect, or another doubt; inactive = no such curve, though single readings can be large; an effect the other way counts as inactive or inconclusive.

SMILES	rTrxR1 inhibitor	GALK inhibitor	FBPA coupling cs	TrxR1 substrate	Gal4-VP16 FLuc	RORg inh
Cc1c(C(=O)N/N=C/c2ccc(N(C)C)cc2)[nH]c2ccc(Cl)cc12	–	·	–	–	?	6.3µM
Cc1cccc(C)c1NCc1n[nH]c(=S)n1-c1ccccc1	?	–	–	–	?	2µM
Cc1ccc(/C=C2\Sc3ccccc3C2=O)s1	–	–	–	–	?	11µM
Cc1ccc(Cl)cc1N1C(=O)CC(Sc2ncccn2)C1=O (stereo unspecified)	–	–	–	–	?	20µM
CC(OC(=O)c1cccs1)C(=O)NC1CCCCC1C (stereo unspecified)	–	·	·	–	·	·
C/C(=N\NC(=S)Nc1cccc(C)c1)c1cccc(N)c1	–	–	–	–	3.2µM	4.5µM
CCN=C1SC(C(=O)Nc2cccc(C)c2)CC(=O)N1CC (stereo unspecified)	–	–	–	–	–	–
Cc1nnc(NC(=O)c2oc3ccccc3c2C)s1	–	–	·	–	?	?
O=C(Nc1ccnc(-c2cccnc2)n1)c1cccc(Cl)c1Cl	–	–	–	–	–	–
CC(=O)NC(=S)Nc1ccccc1C(=O)NC1CCCCC1	–	–	–	–	–	–
Cc1[nH]n(-c2ccccc2)c(=O)c1/C=N/Nc1nncc(-c2ccccc2)n1	–	–	–	–	0.0022µM	0.05µM
Cc1ccc(NC(=S)N/N=C/c2ccc(Cl)c([N+](=O)[O-])c2)cc1	–	–	–	–	?	18µM
COc1cccc(C(=O)Nc2nnc(-c3ccc(F)cc3)o2)c1	–	–	–	–	1.78µM	5.01µM
CCOc1ccc2c(c1)C(N(CCN1CCOCC1)C(=O)Nc1ccccc1)CC(C)(C)O2 (stereo unspecified)	–	–	–	–	–	–
COc1ccc(OCC(=O)Nc2cc(-c3nc4ccccc4o3)ccc2Cl)cc1	–	·	·	–[11.4 µM]	·	·
O=C(O)CSc1nnc(-c2ccc(Cl)cc2Cl)n1Cc1ccccc1	–	–	–	–	–	–
O=C(N/N=C/c1sc(N2CCCCC2)nc1-c1cccs1)C1CC1	–	–	–	–	?	7.1µM
O=C(NC1CCCC1)C1(c2ccccc2)CCN(S(=O)(=O)c2ccccc2)CC1	–	–	–	–	–	–
O=C(c1csnn1)N1CCC2(CC1)CN(Cc1cc(C(F)(F)F)cc(C(F)(F)F)c1)C2	·	·	–	·	–	–
FC(F)(F)c1ccccc1NC(=S)N1CCN(c2ncccn2)CC1	–	–	–	–	–	12.6µM
Cc1ccc(C)c(NC(=O)CCC(=O)N2CCOc3ccccc32)c1	–	·	–	–	–	–
COc1ccc(OC)c2[nH]c(C(=O)N/N=C/c3ccccc3O)cc12	–	–	–	–	5µM	4µM
COc1ccc(NC(=O)NCC(C)CSc2ccc(C)cc2)c(OC)c1 (stereo unspecified)	–	–	–	–	–	–
CCOC(=O)c1cnc(-n2[nH]c(C)cc2=O)[nH]c1=O	–	–	–	–	–	–
O=C(/C=C/c1ccco1)Nc1nc(-c2ccc(F)c(F)c2)cs1	?	–	–	–	–	–
SMILES	rTrxR1 inhibitor	GALK inhibitor	FBPA coupling cs	TrxR1 substrate	Gal4-VP16 FLuc	RORg inh
Cc1ccc(-n2ncc(Br)c(Br)c2=O)cc1	10µM	–	–	–	2.8µM	5µM
COc1ccc(-c2nnc(NC(=O)c3ccc(S(=O)(=O)N4CCCc5ccccc54)cc3)o2)cc1	–	–	–	–	0.5µM	0.28µM
Cc1ccc(S(=O)(=O)NC(C(=O)Oc2ccc3ccc(=O)oc3c2)c2ccccc2)cc1 (stereo unspecified)	50µM	–	–	–	–	–
COc1ccccc1N1CCN(C(=S)NC(=O)/C=C/c2ccc(F)cc2)CC1	–	–	–	–	10µM	3.5µM
Oc1ccc2ccccc2c1/C=N/Nc1ccccc1	?	–	–	–	?	?
C=CCOC(=O)C1=C(C)NC(SCC(=O)Nc2nccs2)=C(C#N)C1c1cccs1 (stereo unspecified)	–	–	–	–	?	?
O=c1[nH]n(-c2cccc3cccnc23)c(=O)c2ccccc12	–	–	–	–	–	–
CCC(C)C1NC(=S)N(Cc2ccccc2)C1=O (stereo unspecified)	–	–	–	–	?	10µM
Cc1ccc2oc(Nc3nc(-c4ccccc4)cc(=O)[nH]3)nc2c1	–	–	–	–	–	2.8µM
CN(C)/C=C1\C=Cc2ccccc21	2.2µM	·	·	–	·	·
O=C(Nc1ccc(N2CCOCC2)c(Cl)c1)c1ccccc1Cl	–	–	–	–	–	–
c1ccc(NCc2nc3ccccc3n2CCOc2ccccc2)cc1	–	–	–	–	?	13µM
CC(=O)C1=C(C)Nc2ncnn2C1c1ccccc1OCc1ccccc1 (stereo unspecified)	–	–	–	–	–	–
CC1=NN(C(=O)COc2ccccc2C)C(O)(c2ccc(Cl)cc2)C1 (stereo unspecified)	–	–	–	–	7.9µM	14µM
O=C(Nc1cccc(C(=O)N2CCOCC2)c1)c1ccc([N+](=O)[O-])cc1	–	–	·	–	–	–
OCCC1CN(Cc2nc3ccccc3s2)CCN1CCc1ccccc1 (stereo unspecified)	–	–	–	–	–	–
CCOc1ccc2c(c1)c(=O)c(S(=O)(=O)c1ccc(F)cc1)cn2CC(=O)Nc1ccccc1C	–	·	·	–	·	·
CC(=O)c1cccc(-n2c(CCC(=O)O)ccc2-c2cccs2)c1	?	–	–	–	?	?
Cc1ccc(Nc2ccc(N3CCN(C(=O)c4cccc([N+](=O)[O-])c4)CC3)nn2)cc1	–	·	·	–	·	·
O=C(c1nc2ncccn2n1)N1CCN(c2ccccc2)CC1	–	–	–	–	–	–
O=C(CSc1ccc(-c2ccco2)nn1)c1cccc([N+](=O)[O-])c1	16µM	–	–	–	–	–
Cc1ccc(C(=O)N/N=C\c2ccccn2)cn1	–	–	–	–	–	–
O=S(=O)(NCc1ccco1)c1ccc2c(c1)Cc1ccccc1-2	?	–	–	–	8.91µM	?
C=CCNC(=S)NNc1nc(N2CCCC2)nc(N2CCCC2)n1	–	·	–	–	18µM	2.2µM
N/C(=N\OC(=O)COc1ccc(Cl)cc1Cl)c1ccccn1	–	–	–	–	?	10µM
COc1cccc(-c2nc3ccc(O)cc3c(=O)o2)c1	–	–	–	–	–	–
Cc1ccc(-c2sc(C(=O)NN)c(C)c2C#N)cc1	–	–	–	–	7.1µM	4.5µM
